Data from PubChem BioAssay (NCI).
This is part of a sample that, as a whole, favours compounds with a hit. Of some 83,000 tested, about 20% had one in any assay.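 The test compound was applied at a single concentration to cells in 96-well plates for 48 hours, and percent growth was recorded.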 The source made the active and inactive calls. The calls were made as follows: active = growth percent below 10; inactive = the rest.

Key:
Test in all cases: NCI-60 one-dose screen, 48 h (100 = growth as untreated, 0 = no growth, -100 = all killed)
Details in all cases: 10 µM unless noted
NCI-H23 lung = tested on: NCI-H23 lung
NCI-H226 lung = tested on: NCI-H226 lung
NCI-H322M lung = tested on: NCI-H322M lung
HOP-62 NSCLC = tested on: HOP-62 NSCLC
NCI-H460 lung = tested on: NCI-H460 lung
HOP-92 NSCLC = tested on: HOP-92 NSCLC
NCI-H522 lung = tested on: NCI-H522 lung
A549/ATCC NSCLC = tested on: A549/ATCC NSCLC
786-0 renal = tested on: 786-0 renal
COLO 205 colon = tested on: COLO 205 colon
DU-145 prostate = tested on: DU-145 prostate
K-562 leukemia = tested on: K-562 leukemia
MALME-3M melanoma = tested on: MALME-3M melanoma
MDA-MB-231 breast = tested on: MDA-MB-231 breast
RXF 393 renal = tested on: RXF 393 renal
SF-268 CNS = tested on: SF-268 CNS
SF-295 CNS = tested on: SF-295 CNS
SF-539 CNS = tested on: SF-539 CNS
UACC-257 melanoma = tested on: UACC-257 melanoma
M14 melanoma = tested on: M14 melanoma

Measured: growth

CN1CCN(c2ccc3nc(-c4ccc(OCCCCN5CCN(CCCCN6C(=O)c7cccc8cccc(c78)C6=O)CC5)cc4)[nH]c3c2)CC1
inactive: NCI-H23 lung 85.3% | NCI-H226 lung 86.6% | NCI-H322M lung 90.5% | HOP-62 NSCLC 64.1% | NCI-H460 lung 71.9% | NCI-H522 lung 65% | A549/ATCC NSCLC 57.1% | 786-0 renal 53% | COLO 205 colon 77.8% | DU-145 prostate 45% | K-562 leukemia 56.5% | MALME-3M melanoma 28% | MDA-MB-231 breast 62.7% | RXF 393 renal 16.1% | SF-268 CNS 65.7% | SF-295 CNS 29.1% | SF-539 CNS 39.8% | UACC-257 melanoma 59.8% | M14 melanoma 94.9%
active: HOP-92 NSCLC -54.4%

Cc1nc2ccccc2n1C(=O)C[C@@H]1NC(=S)NC1=O
inactive: NCI-H23 lung 95.5% | NCI-H226 lung 92.4% | NCI-H322M lung 96% | HOP-62 NSCLC 93.2% | NCI-H460 lung 104% | HOP-92 NSCLC 123% | NCI-H522 lung 96.8% | A549/ATCC NSCLC 93.1% | 786-0 renal 101% | COLO 205 colon 98.9% | DU-145 prostate 109% | K-562 leukemia 107% | MALME-3M melanoma 83.8% | MDA-MB-231 breast 95.8% | RXF 393 renal 108% | SF-268 CNS 95.1% | SF-295 CNS 98.4% | SF-539 CNS 98.6% | UACC-257 melanoma 86.9% | M14 melanoma 89.3%

O=c1cc(CSc2nnc(-c3ccc(F)cc3)o2)c2ccc3ccccc3c2o1
inactive: NCI-H23 lung 84.3% | NCI-H226 lung 81.1% | NCI-H322M lung 100% | HOP-62 NSCLC 75.4% | NCI-H460 lung 101% | HOP-92 NSCLC 92.2% | NCI-H522 lung 83.8% | A549/ATCC NSCLC 85.5% | 786-0 renal 104% | COLO 205 colon 117% | DU-145 prostate 107% | K-562 leukemia 93.9% | MALME-3M melanoma 107% | MDA-MB-231 breast 87.2% | RXF 393 renal 107% | SF-268 CNS 96.4% | SF-295 CNS 89.5% | SF-539 CNS 98.1% | UACC-257 melanoma 103% | M14 melanoma 103%

Cc1[nH]c(-c2cc(N)ccc2Cl)c2c1C(=O)CCCC2
inactive: NCI-H23 lung 36.3% | NCI-H226 lung 36.1% | NCI-H322M lung 40.8% | HOP-62 NSCLC 15.9% | NCI-H460 lung 57.3% | HOP-92 NSCLC 24.5% | NCI-H522 lung 16.2% | A549/ATCC NSCLC 45.2% | 786-0 renal 40.1% | COLO 205 colon 22.6% | DU-145 prostate 66.3% | K-562 leukemia 23.2% | MALME-3M melanoma 32.4% | MDA-MB-231 breast 22% | RXF 393 renal 19.6% | SF-268 CNS 53.5% | SF-295 CNS 31.8% | SF-539 CNS 25.3% | UACC-257 melanoma 18.6% | M14 melanoma 39.3%

O=C1c2cc3c(cc2-c2c1c1ccc(F)cc1c(=O)n2C[C@H](O)[C@H](O)[C@H](O)CO)OCO3
active: NCI-H23 lung -49.4% | NCI-H226 lung -34.7% | NCI-H322M lung 8.49% | HOP-62 NSCLC -23.1% | NCI-H460 lung 1% | HOP-92 NSCLC -7.34% | NCI-H522 lung -24.6% | A549/ATCC NSCLC -45.1% | 786-0 renal 0.283% | COLO 205 colon -30.9% | DU-145 prostate -1.68% | K-562 leukemia 5.32% | MALME-3M melanoma -48.9% | MDA-MB-231 breast -1.24% | RXF 393 renal -57.2% | SF-268 CNS 1.96% | SF-295 CNS -23.6% | SF-539 CNS -41.1% | UACC-257 melanoma -43.4% | M14 melanoma -20.4%

O=C(O)c1c(=O)cccc2ssc12
active: NCI-H23 lung 0.447% | NCI-H226 lung -14.8% | HOP-62 NSCLC -45.5% | NCI-H460 lung 1.81% | HOP-92 NSCLC -0.323% | NCI-H522 lung -0.415% | A549/ATCC NSCLC -51% | 786-0 renal -10.1% | COLO 205 colon -45.7% | DU-145 prostate -64.5% | K-562 leukemia 4.02% | MALME-3M melanoma -58.3% | MDA-MB-231 breast -57.3% | RXF 393 renal -66.8% | SF-268 CNS -38.6% | SF-295 CNS -6.02% | SF-539 CNS -18.6% | M14 melanoma 3.29%
inactive: NCI-H322M lung 62.1% | UACC-257 melanoma 54.1%

N#Cc1c(-c2ccc(Cl)cc2)nc(NN=Cc2ccco2)nc1N1CCOCC1
inactive: NCI-H23 lung 70.8% | NCI-H226 lung 70.8% | NCI-H322M lung 69.4% | HOP-62 NSCLC 66.4% | NCI-H460 lung 68.2% | HOP-92 NSCLC 40.6% | NCI-H522 lung 62.3% | A549/ATCC NSCLC 78.9% | 786-0 renal 74% | COLO 205 colon 75.2% | DU-145 prostate 85.4% | K-562 leukemia 104% | MALME-3M melanoma 42.4% | MDA-MB-231 breast 74.5% | RXF 393 renal 52.2% | SF-268 CNS 74.5% | SF-295 CNS 73.8% | SF-539 CNS 75.3% | UACC-257 melanoma 87.9% | M14 melanoma 71.4%

O=C1c2cc3c(cc2-c2c1c1ccc(F)cc1c(=O)n2CCCNCCO)OCO3
active: NCI-H23 lung -57.3% | NCI-H226 lung -60.1% | NCI-H322M lung -33.3% | HOP-62 NSCLC -48.9% | NCI-H460 lung -36.8% | HOP-92 NSCLC 2.28% | NCI-H522 lung -53.9% | A549/ATCC NSCLC -74.4% | 786-0 renal -84.8% | COLO 205 colon -66.5% | DU-145 prostate -68.5% | K-562 leukemia -55.7% | MALME-3M melanoma -72.2% | MDA-MB-231 breast -70% | RXF 393 renal -92.4% | SF-268 CNS -54.6% | SF-295 CNS -14.3% | SF-539 CNS -86.4% | UACC-257 melanoma -28% | M14 melanoma -39.7%
